Results taken from the supplement of paper PMC9492666.

Tests used:
HCC1937 = test: relative cell viability, compound + RSL3, vs DMSO (fraction of DMSO control); higher = less growth inhibition; settings: 72 h
MDA-MB-231 = test: as above; settings: 72 h
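Further: breast cancer cell viability read out with the CCK-8 kit after co-treatment of each compound with the ferroptosis inducer RSL3.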

Row | SMILES | relative cell viability (HCC1937) | relative cell viability (MDA-MB-231)
1 | CC(C)(Oc1ccc(CCNC(=O)c2ccc(Cl)cc2)cc1)C(=O)O [Bezafibrate] + COC(=O)c1ccc([C@H]2c3[nH]c4ccccc4c3C[C@H](C(=O)OC)N2C(=O)CCl)cc1 [RSL3] | 0.594 | 0.518
2 | O=S(=O)(O)c1ccc2cc(N=Nc3cc(S(=O)(=O)O)c4cccnc4c3O)ccc2c1 + COC(=O)c1ccc([C@H]2c3[nH]c4ccccc4c3C[C@H](C(=O)OC)N2C(=O)CCl)cc1 [RSL3] | 0.511 | 0.744
3 | C=C1C[C@]2(O)O[C@@]3(CC2=C(C)C)[C@@H](C)CC[C@@H]13 [Isocurcumenol] + COC(=O)c1ccc([C@H]2c3[nH]c4ccccc4c3C[C@H](C(=O)OC)N2C(=O)CCl)cc1 [RSL3] | 0.612 | 0.568
4 | COc1ccc(Nc2ccn(-c3ccccc3)n2)cc1 + COC(=O)c1ccc([C@H]2c3[nH]c4ccccc4c3C[C@H](C(=O)OC)N2C(=O)CCl)cc1 [RSL3] | 0.425 | 0.839
5 | NC(=O)c1ncn([C@@H]2O[C@H](CO)[C@@H](O)[C@H]2O)c1N [AICAR (Acadesine)] + COC(=O)c1ccc([C@H]2c3[nH]c4ccccc4c3C[C@H](C(=O)OC)N2C(=O)CCl)cc1 [RSL3] | 0.646 | 0.584
6 | COc1ccc([C@@H]2OC[C@H]3[C@@H]2CO[C@@H]3c2ccc(O[C@@H]3O[C@H](CO)[C@@H](O)[C@H](O)[C@H]3O)c(OC)c2)cc1OC [Forsythin] + COC(=O)c1ccc([C@H]2c3[nH]c4ccccc4c3C[C@H](C(=O)OC)N2C(=O)CCl)cc1 [RSL3] | 0.731 | 0.664
